Measurements taken from ChEMBL document CHEMBL3988442, “University of Dundee, Small-Polar-MMV Screening Library” (2021).
For some assays here: Measured potencies and affinities stand elsewhere.

Key:
Parameters in all cases: scale not given: direction of the effect not stated beside the values
[1] = biological target: Protein translocase subunit SecA (Escherichia coli (strain K12)) (UniProt P10408); assay: Assay to Identify E. coli SecA ATPase Inhibitors; type: functional; conditions: 30 µM
[2] = biological target: T1, Ubiquitin-activating enzyme e1, putative (Leishmania donovani (strain BPK282A1)) (UniProt E9BSI1); assay: Leishmania donovani Ubiquitin Activating Enzyme (LdE1); type: functional; conditions: 30 µM
T1 sequence (whole entry): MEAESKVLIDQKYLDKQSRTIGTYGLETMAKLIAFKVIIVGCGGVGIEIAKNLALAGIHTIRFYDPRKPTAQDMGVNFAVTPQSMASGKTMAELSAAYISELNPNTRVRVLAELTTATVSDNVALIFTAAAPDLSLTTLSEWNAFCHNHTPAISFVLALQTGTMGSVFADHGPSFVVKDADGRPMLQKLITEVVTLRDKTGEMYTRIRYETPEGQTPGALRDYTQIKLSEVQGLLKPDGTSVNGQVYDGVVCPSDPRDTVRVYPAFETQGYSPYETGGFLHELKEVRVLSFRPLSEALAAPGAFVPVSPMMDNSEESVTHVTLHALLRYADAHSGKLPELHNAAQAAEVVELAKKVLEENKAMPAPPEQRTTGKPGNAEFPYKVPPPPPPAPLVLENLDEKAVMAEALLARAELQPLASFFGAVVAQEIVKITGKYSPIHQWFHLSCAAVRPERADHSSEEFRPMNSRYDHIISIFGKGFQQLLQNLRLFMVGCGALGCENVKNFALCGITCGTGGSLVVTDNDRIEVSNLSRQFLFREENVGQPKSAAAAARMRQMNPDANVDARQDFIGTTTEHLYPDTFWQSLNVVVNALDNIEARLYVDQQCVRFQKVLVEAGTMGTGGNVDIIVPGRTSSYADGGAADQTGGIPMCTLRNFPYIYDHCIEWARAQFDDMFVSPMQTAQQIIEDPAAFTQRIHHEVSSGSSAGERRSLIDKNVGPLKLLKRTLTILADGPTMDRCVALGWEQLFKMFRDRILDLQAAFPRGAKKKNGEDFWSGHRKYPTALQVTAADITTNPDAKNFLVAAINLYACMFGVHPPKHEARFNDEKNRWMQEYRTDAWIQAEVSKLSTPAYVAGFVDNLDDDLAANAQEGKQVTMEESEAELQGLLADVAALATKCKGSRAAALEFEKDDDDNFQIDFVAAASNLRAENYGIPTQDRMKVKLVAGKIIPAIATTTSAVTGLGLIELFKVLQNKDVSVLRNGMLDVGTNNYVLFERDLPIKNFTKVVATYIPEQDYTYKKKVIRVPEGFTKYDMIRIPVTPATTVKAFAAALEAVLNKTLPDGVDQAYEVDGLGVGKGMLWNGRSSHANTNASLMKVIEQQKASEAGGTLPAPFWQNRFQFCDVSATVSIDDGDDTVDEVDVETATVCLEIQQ

[3] = biological target: Sialic acid-binding Ig-like lectin 9 (Homo sapiens) (UniProt Q9Y336); assay: Hs-Siglec9 ALPHAscreen SOP 20170721; conditions: 10 µM
Trypanosoma cruzi = assay: Trypanosoma cruzi phosphomannomutase and mannose-1-phosphate guanylyltransferase assay; type: functional; conditions: 10 µM
[4] = biological target: T2, Arginase-2, mitochondrial (Homo sapiens) (UniProt P78540); assay: in vitro enzyme assay to detect the production of urea directly proportional to the activity of Arginase II; type: functional; conditions: 33.3 µM; further: in the data most compounds retested in dose-response had high values
T2 sequence (whole entry): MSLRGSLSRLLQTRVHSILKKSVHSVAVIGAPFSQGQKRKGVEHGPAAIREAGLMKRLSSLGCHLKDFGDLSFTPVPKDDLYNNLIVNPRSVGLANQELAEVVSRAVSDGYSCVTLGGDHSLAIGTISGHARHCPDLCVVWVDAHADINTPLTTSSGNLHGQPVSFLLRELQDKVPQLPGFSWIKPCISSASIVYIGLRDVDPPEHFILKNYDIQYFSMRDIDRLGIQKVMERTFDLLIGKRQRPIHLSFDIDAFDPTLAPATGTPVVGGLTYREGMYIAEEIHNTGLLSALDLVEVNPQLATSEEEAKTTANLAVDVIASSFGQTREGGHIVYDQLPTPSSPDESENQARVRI

[5] = biological target: T3, Proteasome subunit beta (Trypanosoma cruzi) (UniProt O96673); assay: Trypanosoma cruzi proteasome chymotrypsin-like activity (TcProtChymo) assay.; further: in the data most compounds retested in dose-response had high values; type: functional; conditions: 9.37 µM
T3 sequence (whole entry): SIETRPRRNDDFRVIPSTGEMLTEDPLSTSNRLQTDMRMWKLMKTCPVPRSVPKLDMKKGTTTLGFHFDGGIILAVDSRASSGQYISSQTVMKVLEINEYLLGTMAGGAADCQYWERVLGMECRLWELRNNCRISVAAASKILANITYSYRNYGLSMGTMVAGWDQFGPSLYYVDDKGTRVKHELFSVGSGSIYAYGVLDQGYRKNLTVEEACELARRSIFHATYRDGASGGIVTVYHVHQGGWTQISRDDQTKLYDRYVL

Homo sapiens = species on record: Homo sapiens; assay: To identify inhibition of the IFN signalling (Jak-Stat) pathway via expression of an eGFP reporter gene under the control of an IFN-stimulated response element (ISRE) containing MxA promoter.; type: functional; conditions: 30 µM
[6] = biological target: T4, Tyrosyl-tRNA synthetase, putative (Trypanosoma cruzi (strain CL Brener)) (UniProt Q4DSP6); assay: Trypanosoma cruzi tyrosyl tRNA synthetase (TcYRS) _High Tyrosine SOP; type: functional; conditions: 30 µM; further: in the data most compounds retested in dose-response had high values
T4 sequence (whole entry): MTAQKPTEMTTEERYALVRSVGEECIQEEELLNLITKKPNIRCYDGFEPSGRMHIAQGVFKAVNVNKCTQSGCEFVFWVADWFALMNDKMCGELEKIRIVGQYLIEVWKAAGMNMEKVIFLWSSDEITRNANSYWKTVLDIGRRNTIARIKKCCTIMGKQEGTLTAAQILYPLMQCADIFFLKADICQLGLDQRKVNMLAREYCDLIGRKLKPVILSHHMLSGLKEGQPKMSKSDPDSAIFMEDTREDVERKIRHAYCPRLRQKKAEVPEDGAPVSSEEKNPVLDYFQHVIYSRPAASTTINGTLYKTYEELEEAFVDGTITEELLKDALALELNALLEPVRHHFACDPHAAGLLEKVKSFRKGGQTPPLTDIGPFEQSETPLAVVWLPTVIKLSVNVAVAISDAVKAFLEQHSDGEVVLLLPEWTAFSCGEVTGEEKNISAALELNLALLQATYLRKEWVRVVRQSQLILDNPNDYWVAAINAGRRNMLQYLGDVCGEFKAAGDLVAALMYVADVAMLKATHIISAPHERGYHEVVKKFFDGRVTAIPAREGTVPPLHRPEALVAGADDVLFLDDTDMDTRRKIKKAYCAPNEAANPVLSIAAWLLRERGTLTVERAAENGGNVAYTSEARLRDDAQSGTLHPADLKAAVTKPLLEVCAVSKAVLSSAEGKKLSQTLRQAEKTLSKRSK

[7] = biological target: T4, Tyrosyl-tRNA synthetase, putative (Trypanosoma cruzi (strain CL Brener)); assay: Trypanosoma cruzi tyrosyl tRNA synthetase (TcYRS) SOP; type: functional; conditions: 30 µM
[8] = biological target: Chromo domain-containing protein 1 (Saccharomyces cerevisiae (strain ATCC 204508 / S288c) (Baker's yeast)) (UniProt P32657); assay: ScCHD-1 Enzyme Inhibition Assay; type: functional; conditions: 30 µM; further: in the data most compounds retested in dose-response had high values
Sequence of Chromo domain-containing protein 1 (Saccharomyces cerevisiae (strain ATCC 204508 / S288c) (Baker's yeast)) (P32657 whole entry, the tested form may be a part): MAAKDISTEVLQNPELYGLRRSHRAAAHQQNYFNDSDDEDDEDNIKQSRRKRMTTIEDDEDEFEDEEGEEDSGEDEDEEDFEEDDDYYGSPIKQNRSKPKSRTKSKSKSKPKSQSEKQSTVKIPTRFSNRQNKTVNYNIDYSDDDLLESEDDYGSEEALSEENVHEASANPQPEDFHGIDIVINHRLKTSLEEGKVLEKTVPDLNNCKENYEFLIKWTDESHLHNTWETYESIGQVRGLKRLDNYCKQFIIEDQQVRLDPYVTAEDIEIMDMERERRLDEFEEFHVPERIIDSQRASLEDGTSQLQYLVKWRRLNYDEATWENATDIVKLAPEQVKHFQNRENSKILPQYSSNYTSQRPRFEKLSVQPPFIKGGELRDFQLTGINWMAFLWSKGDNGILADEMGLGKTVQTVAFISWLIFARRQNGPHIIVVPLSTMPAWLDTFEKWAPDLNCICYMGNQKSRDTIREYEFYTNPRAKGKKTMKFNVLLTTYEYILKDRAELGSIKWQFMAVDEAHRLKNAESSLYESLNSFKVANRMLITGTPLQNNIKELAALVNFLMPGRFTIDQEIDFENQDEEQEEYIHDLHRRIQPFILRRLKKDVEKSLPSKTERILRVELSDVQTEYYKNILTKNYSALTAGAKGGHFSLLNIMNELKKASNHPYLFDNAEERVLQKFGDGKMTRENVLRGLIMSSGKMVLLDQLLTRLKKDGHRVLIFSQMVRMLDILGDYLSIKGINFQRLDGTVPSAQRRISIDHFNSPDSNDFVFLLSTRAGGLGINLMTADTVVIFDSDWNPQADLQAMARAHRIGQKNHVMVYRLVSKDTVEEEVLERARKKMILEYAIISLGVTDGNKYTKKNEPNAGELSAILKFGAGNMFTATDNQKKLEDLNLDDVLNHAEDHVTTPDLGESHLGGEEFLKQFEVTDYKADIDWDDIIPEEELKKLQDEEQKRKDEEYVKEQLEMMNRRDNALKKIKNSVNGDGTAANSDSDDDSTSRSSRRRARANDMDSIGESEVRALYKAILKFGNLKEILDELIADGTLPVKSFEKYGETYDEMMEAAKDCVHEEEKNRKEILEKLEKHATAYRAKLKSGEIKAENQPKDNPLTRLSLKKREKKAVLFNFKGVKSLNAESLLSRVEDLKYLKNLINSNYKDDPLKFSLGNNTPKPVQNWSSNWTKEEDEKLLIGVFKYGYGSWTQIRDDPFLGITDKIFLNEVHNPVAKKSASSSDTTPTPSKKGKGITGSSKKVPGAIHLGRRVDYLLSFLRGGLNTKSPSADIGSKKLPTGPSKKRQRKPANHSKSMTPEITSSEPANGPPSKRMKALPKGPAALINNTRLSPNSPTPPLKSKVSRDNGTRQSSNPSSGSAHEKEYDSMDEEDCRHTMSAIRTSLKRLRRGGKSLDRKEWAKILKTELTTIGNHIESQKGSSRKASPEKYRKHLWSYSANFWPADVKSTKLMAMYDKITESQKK

Sequence of Sialic acid-binding Ig-like lectin 9 (Homo sapiens) (Q9Y336 whole entry): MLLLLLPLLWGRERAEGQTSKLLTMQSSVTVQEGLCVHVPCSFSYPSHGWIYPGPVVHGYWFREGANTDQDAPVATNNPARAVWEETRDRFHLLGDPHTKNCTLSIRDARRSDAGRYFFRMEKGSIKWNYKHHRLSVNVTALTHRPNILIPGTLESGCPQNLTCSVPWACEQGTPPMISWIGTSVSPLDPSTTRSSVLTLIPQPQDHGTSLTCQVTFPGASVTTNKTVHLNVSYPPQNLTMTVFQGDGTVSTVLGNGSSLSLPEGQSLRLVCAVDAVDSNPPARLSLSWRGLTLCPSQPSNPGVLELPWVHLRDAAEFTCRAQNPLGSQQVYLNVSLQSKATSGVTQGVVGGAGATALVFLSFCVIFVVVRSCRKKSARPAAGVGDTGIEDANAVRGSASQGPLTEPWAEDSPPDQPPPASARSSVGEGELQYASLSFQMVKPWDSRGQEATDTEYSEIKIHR
Sequence of Protein translocase subunit SecA (Escherichia coli (strain K12)) (P10408 whole entry): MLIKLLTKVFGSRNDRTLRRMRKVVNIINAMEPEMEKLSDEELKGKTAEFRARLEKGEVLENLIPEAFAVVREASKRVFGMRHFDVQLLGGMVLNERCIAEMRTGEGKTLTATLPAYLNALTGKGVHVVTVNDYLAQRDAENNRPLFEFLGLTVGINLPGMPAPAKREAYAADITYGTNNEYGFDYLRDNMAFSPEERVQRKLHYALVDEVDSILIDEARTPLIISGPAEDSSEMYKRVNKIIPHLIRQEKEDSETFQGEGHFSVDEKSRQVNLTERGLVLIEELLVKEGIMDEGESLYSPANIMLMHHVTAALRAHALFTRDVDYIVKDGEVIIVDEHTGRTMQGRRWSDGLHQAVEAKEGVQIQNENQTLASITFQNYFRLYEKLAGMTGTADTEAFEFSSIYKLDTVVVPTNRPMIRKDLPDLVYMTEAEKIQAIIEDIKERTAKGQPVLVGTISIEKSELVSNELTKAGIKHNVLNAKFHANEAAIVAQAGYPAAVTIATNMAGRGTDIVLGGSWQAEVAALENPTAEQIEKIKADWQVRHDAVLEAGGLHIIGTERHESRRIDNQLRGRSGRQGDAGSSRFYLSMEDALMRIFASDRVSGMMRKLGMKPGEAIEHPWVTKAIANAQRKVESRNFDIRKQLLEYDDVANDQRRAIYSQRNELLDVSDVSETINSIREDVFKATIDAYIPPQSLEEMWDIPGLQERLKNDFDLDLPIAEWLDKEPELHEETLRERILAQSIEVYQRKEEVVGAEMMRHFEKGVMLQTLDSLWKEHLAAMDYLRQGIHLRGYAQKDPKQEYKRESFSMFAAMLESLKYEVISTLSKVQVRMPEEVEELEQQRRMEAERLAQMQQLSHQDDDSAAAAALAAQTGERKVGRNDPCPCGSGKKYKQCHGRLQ

Row | Compound | Percent Effect [1] [%] | Percent Effect [2] [%] | Percent Effect [3] [%] | Percent Effect (Trypanosoma cruzi) [%] | Percent Effect [4] [%] | Percent Effect [5] [%] | Percent Effect (Homo sapiens) [%] | Percent Effect [6] [%] | Percent Effect [7] [%] | Percent Effect [8] [%]
1 | Cn1cccc1C(=O)N1CCCC2(CCCN2Cc2cccnc2)C1 (stereo not given) | -10.1 | -1.3 | -0.843 | -1.85 | -6.88 | 7.33 | 9.38 | -2.63 | 2.56 | -0.361
2 | O=C1CC2(CCCNC2)C(=O)N1Cc1ccc(F)cc1 (stereo not given) | -2.69 | 11.7 | -3.81 | -5.82 | 2.28 | 6.95 | 15.5 | 0.966 | -2.5 | -0.664
3 | CC(C)c1cc(CNC(=O)N2CCC(Cc3cnn(C)c3)C2)on1 (stereo not given) | -5.49 | 10.3 | -6.83 | 5.92 | -1.23 | 4.69 | 4.85 | 1.44 | 8.43 | -5.54
4 | Cc1nc(C)n(CC2CCCN2Cc2ccn(-c3ccccc3)n2)n1 (stereo not given) | 0.0578 | -20.8 | 13.8 | 0.933 | -4.3 | 4.04 | 3.86 | 4.9 | 16.5 | -7.02
5 | CN1CCN(c2cc(CNC(=O)c3ccc(=O)[nH]n3)ccn2)CC1 | -0.863 | 12.8 | -10.3 | -2.16 | 9.43 | 9.81 | 23.3 | 6.22 | 18.1 | -2.33
6 | CCOc1ccc(Cl)c(C(=O)N(C)C)n1 | -2.43 | 15.4 | -11.2 | -3.66 | 2.05 | 14.2 | 30.8 | 4.31 | 13.2 | -2.78
7 | O=C(Nc1ccccc1)N1CCn2nnc(COc3cccnc3)c2C1 | -6.28 | 6.49 | -0.598 | -0.487 | 4.86 | 5.56 | -5.86 | 8.95 | 15.4 | 5.54
8 | CCC1c2ccsc2CCN1C(=O)NCCNc1ncccn1 (stereo not given) | 0.216 | 15.4 | -5.88 | 6.29 | 6.15 | 9.3 | 10 | 6.22 | 22.9 | -7.01
9 | O=C(C1CCCCC1)N1CCC2(CCCN2CC2CC2)CC1 | -2.94 | 11.7 | -2.33 | -3.56 | 1.37 | 3.18 | 13.7 | 2.9 | 2.5 | -6.38
10 | Cc1c(F)cc(C(=O)O)cc1S(=O)(=O)Nc1cccc(C(F)F)c1 | -2.31 | -2.56 | 2.65 | 1.03 | 0.41 | 6.23 | 11.6 | -1.44 | -3.61 | -0.222
11 | Cc1nc(C)n(CC2CCCN2Cc2cn(-c3ccccc3)nn2)n1 (stereo not given) | -2.72 | -2.67 | 1.09 | -1 | -1.77 | 2.97 | -1.44 | 3.68 | 0 | -6.83
